High-throughput results (PubChem BioAssay)
AMA1-RON2 inh = disrupts binding of P. falciparum AMA1 to RON2; 360,000 compounds, 0.2% hits; AlphaScreen AMA1-biotinylated RON2 peptide binding; Potency, µM (doses to about 58.2 µM), for the others: top-dose activity change, negative = inhibition, usual class: inhibitors;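 further: potency means the concentration at half of the fitted maximal effect; 0% = vehicle wells and -100% = peptide control; nearly all actives have a fitted effect of over 45% in size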
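AMA1 (3D7) with his tag at 25 nM final met compounds first, then biotinylated RON2 peptide at 25 nM; detection used donor plus acceptor beads, 10 µg/mL apiece, read by AlphaScreen after 30 min at room temperature.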
Shiga inhibitor = inhibitors of Shiga toxin in Vero cells; Vero cells, Shiga toxin protein synthesis inhibition reporter; inhibition, % at 38.7 µM; 290,000 compounds, 9.2% hits; AID 2315; in the data active means inhibition mostly above about 28%, no sharp cut-off; inactive means mostly below about 43%; further: 0% is about no effect
Pf growth 96h = inhibits malaria parasite growth, 96 h; P. falciparum luciferase reporter growth, 96 h; Potency, µM (highest dose often 28.7 µM), without a hit: top-dose activity change, negative = inhibition, hits mostly inhibitors; 320,000 compounds, 6.9% hits; AID 504834; further: potency means the concentration at half of the fitted maximal effect; on the % scale 0 is the no-effect control and ±100 the full control effect
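Plates of compound plus infected erythrocytes (2% hematocrit, 0.05% parasitemia final) incubate 96 hours, 37 C, 5% CO2. Detection reagent added; reduced luminescence from the parasites' luciferase reporter flags inhibition.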
Pf growth 48h = P. falciparum growth inhibition at 48 hours (one generation); Potency, µM (highest dose often 28.7 µM), for the others: top-dose activity change, negative = inhibition, actives largely listed as inhibitors; P. falciparum luciferase growth in erythrocytes, 48 h; AID 504832; 310,000 compounds, 5.9% hits; further: potency means the concentration at half of the fitted maximal effect; on the % scale 0 is the no-effect control and ±100 the full control effect
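First compound was added to culture medium, then infected red cells at 0.1% parasitemia and 2% hematocrit (final). After incubation at 37 C under 5% CO2, luciferase detection reagent was dispensed and light output recorded.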
Cycloheximide cs = counter-screen for Shiga toxin inhibitors: cycloheximide protein synthesis inhibition; max response, %; cell reporter, cycloheximide protein synthesis inhibition counterscreen; 300,000 compounds, 12% hits; in the data active means max response mostly above about 13%, no sharp cut-off; inactive means mostly below about 14%; further: read at 38.3 µM for the half of the compounds with a filed dose; 0% is about no effect
HCV inhibitor = blocks hepatitis C virus. Huh7.5.1 HCVcc-Cre infection, luciferase reporter, 44 h. Potency, µM (top dose mostly 41.8 µM), for the others: top-dose activity change, negative = inhibition, actives largely listed as inhibitors. 340,000 compounds, 3.4% hits. AID 651820; further: potency means the concentration at half of the fitted maximal effect; on the % scale 0 is the no-effect control and ±100 the full control effect
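Antiviral activity was scored by luciferase reporter output from cells infected with HCVcc-Cre (~0.5 moi) in presence of compound, 44 h infection period, cells seeded 1,000/well 4 h prior.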
Active calls of the source: *; [ ] = another dose, or the depositor's remark. Sampled rows, rich in hits. Any-hit rate of the full collection: about 21%. Unless noted, the call rests on the fitted dose curve; in most records, active means well fitted curve in the direction sought with a large enough effect; inconclusive means small, poorly fitted or top-dose-only effect, or another doubt; inactive means no such curve, though single readings can be large; an effect the other way counts as inactive or inconclusive.

C[C@H]1CN=C(N(C)C)N1CC1CCCCC1 was read as AMA1-RON2 inh 7.0%, Pf growth 96h 52.3%, Pf growth 48h -14.8% and HCV inhibitor -8.0%.
COc1ccc(CN(C)C(=O)Cn2cc(C)c(=O)[nH]c2=O)cc1OC was read as AMA1-RON2 inh 14.0% and HCV inhibitor 25.3%.
Screening CC(C)C(=O)Nc1nnc(CSCc2ccccc2F)s1 returned AMA1-RON2 inh -0.3%, Shiga inhibitor 36.7, Pf growth 96h -3.1%, Cycloheximide cs 12.9 and HCV inhibitor -16.1%.
O=P1(O)CC2=C(CC=CC2)C1 was read as AMA1-RON2 inh 1.6%.
CCOC(=O)c1sc2nc(CC(=O)OC)nc(NCCN(CC)CC)c2c1C was read as AMA1-RON2 inh -17.9%, Shiga inhibitor -7.5, Pf growth 96h inconclusive, Cycloheximide cs -2.9 and HCV inhibitor 11.2µM*.
Screening CCn1cnc2sc(-c3ccccc3)cc2c1=O returned AMA1-RON2 inh 11.4%, Shiga inhibitor 112.0*, Pf growth 48h 207.0%, Cycloheximide cs 29.4* and HCV inhibitor -29.9%.
S=c1[nH]nc(C2CCCCC2)n1/N=C/c1ccccc1Br was read as AMA1-RON2 inh 73.0%, Shiga inhibitor 30.1, Pf growth 96h 38.8%, Pf growth 48h 34.4%, Cycloheximide cs 1.3 and HCV inhibitor 14.1%.
Screening CCN(CC)CCNS(=O)(=O)c1ccc2[nH]cc(C(=O)O)c(=O)c2c1 returned AMA1-RON2 inh -0.4%, Shiga inhibitor -5.1, Pf growth 96h 15.6%, Pf growth 48h 12.2%, Cycloheximide cs -0.8 and HCV inhibitor inconclusive.
Screening FC(F)(F)c1cccc(N2CCN(C(=S)NCC3CCCO3)CC2)c1 (centres undefined) returned AMA1-RON2 inh 1.8%, Shiga inhibitor -16.6, Pf growth 96h 40.6%, Pf growth 48h inconclusive, Cycloheximide cs 2.7 and HCV inhibitor 11.2µM*.
Screening N#CC(=C1C=CC(=NO)C(Cl)=C1)c1ccc(Cl)cc1 returned AMA1-RON2 inh inconclusive and HCV inhibitor 5.8%.
COCCN(CCOC)C(=O)c1ccc(NS(=O)(=O)c2ccc3[nH]c(=O)[nH]c3c2)cc1 was read as AMA1-RON2 inh 29.4%, Shiga inhibitor -6.9, Pf growth 96h 1.3%, Pf growth 48h 4.1%, Cycloheximide cs 5.9 and HCV inhibitor 2.5%.
For COc1ccc(-c2coc3cc(O)cc(O)c3c2=O)cc1OC the results were AMA1-RON2 inh -3.1%, Shiga inhibitor 56.0*, Pf growth 96h 36.9%, Pf growth 48h -2.5%, Cycloheximide cs 26.7* and HCV inhibitor 4.1%.
Screening O=C(/C=C/c1ccco1)Nc1cccc2cccnc12 returned AMA1-RON2 inh -45.3%, Shiga inhibitor 118.9*, Pf growth 96h 75.9%, Pf growth 48h 66.1%, Cycloheximide cs 60.9* and HCV inhibitor 0.6%.
For COc1cccc(CN(C)C(=O)c2ccc(S(=O)(=O)Nc3cccc(C)c3C)cc2)c1OC the results were AMA1-RON2 inh -6.4%.
For Cc1ccc(NC(=O)/C(=C\c2cccnc2)NC(=O)c2ccco2)cc1 the results were AMA1-RON2 inh 0.7%, Shiga inhibitor 30.9, Pf growth 96h 3.29µM*, Pf growth 48h inconclusive, Cycloheximide cs 7.2 and HCV inhibitor 16.1%.
Screening CCOC(=O)N1CCC(NC(=O)c2ccc3c(c2)sc2nc(-c4ccc(OC)cc4)cn23)CC1 returned Shiga inhibitor 56.6*, Pf growth 96h 31.6%, Pf growth 48h 5.7% and Cycloheximide cs 20.1*.
Screening O=C(CCNS(=O)(=O)c1ccccc1)N1CCN(C(c2ccccc2)c2ccccc2)CC1 returned Shiga inhibitor -5.6, Pf growth 96h 5.86µM*, Pf growth 48h inconclusive and Cycloheximide cs -3.2.
N#Cc1ccc(C23CC4(C2)[C@H](CN(CC2CCCCC2)[C@@H]4c2ccccc2)C3c2ccc(Cl)nc2)cc1 (some centres undefined) was read as AMA1-RON2 inh 3.8%, Shiga inhibitor -4.5, Pf growth 96h inconclusive, Pf growth 48h inconclusive, Cycloheximide cs -2.7 and HCV inhibitor -2.8%.
Screening CCc1nc2c(OCCn3cccc3)cccn2c1N(C)C(=O)c1ccco1 returned AMA1-RON2 inh -7.6%.
For COc1cccc(NC(=O)NCCCCc2ccccc2)c1 the results were AMA1-RON2 inh 1.3%, Shiga inhibitor 23.8, Pf growth 96h inconclusive, Pf growth 48h 6.2%, Cycloheximide cs 30.7* and HCV inhibitor -12.5%.
Screening CCOC(=O)c1c(C)[nH]c(C(=O)COC(=O)c2c(CC)noc2C)c1C returned AMA1-RON2 inh 7.4%, Pf growth 96h inconclusive, Pf growth 48h inconclusive and HCV inhibitor 14.1µM*.
For CCc1nc2oc3ccccc3c(=O)c2c(=O)n1-c1ccccc1 the results were AMA1-RON2 inh 30.9%, Shiga inhibitor 64.9*, Pf growth 48h 204.7%, Cycloheximide cs 44.0* and HCV inhibitor -1.4%.
Screening O=C(NCc1cccc(C(F)(F)F)c1)c1ccc(=O)[nH]c1 returned AMA1-RON2 inh -3.3%, Shiga inhibitor 17.4, Pf growth 96h 59.8%, Pf growth 48h 10.4%, Cycloheximide cs -2.4 and HCV inhibitor 6.3%.
For CN(C)NC(=S)NC1CC2CCC1C2 (centres undefined) the results were AMA1-RON2 inh 25.4%, Shiga inhibitor -9.3, Pf growth 96h -17.0%, Pf growth 48h -5.3%, Cycloheximide cs -2.0 and HCV inhibitor 19.6%.
For Cc1ccc(CCNC(=O)C2CC(=O)N(C3CCCCC3)C2)cc1 (centres undefined) the results were AMA1-RON2 inh -3.5%, Shiga inhibitor 1.4, Pf growth 96h 1.47µM*, Pf growth 48h 8.1%, Cycloheximide cs 2.4 and HCV inhibitor 7.9%.
COc1ccc(-n2c(COc3ccc(C)cc3)n[nH]c2=S)cc1 was read as AMA1-RON2 inh 70.4%, Shiga inhibitor -24.4, Pf growth 96h 0.465µM*, Pf growth 48h -10.6%, Cycloheximide cs -0.9 and HCV inhibitor 0.9%.
For CCOCCCNC(=O)CN1C(=O)NC(Cc2c[nH]c3ccccc23)C1=O (centres undefined) the results were AMA1-RON2 inh -9.2%, Shiga inhibitor -6.4, Pf growth 96h 6.6%, Pf growth 48h 19.5%, Cycloheximide cs -5.5 and HCV inhibitor 10.9%.
`CCN1CCC(NC(=O)Nc2ccccc2C(=O)OC)CC1` gave AMA1-RON2 inh -5.6%, Shiga inhibitor 14.6, Pf growth 96h inconclusive, Pf growth 48h -2.3%, Cycloheximide cs -1.9 and HCV inhibitor 12.6%.
For CC(=O)Nc1sc2c(c1-c1nc3ccccc3s1)CCN(C(C)C)C2 the results were AMA1-RON2 inh 3.7%, Shiga inhibitor -2.2, Pf growth 96h 4.15µM*, Pf growth 48h 3.7µM*, Cycloheximide cs -1.3 and HCV inhibitor 8.91µM*.
